Measurements reported in PubChem BioAssay (Tox21).
Several values for one entry are separate records, joined by “and”; a condition that tells them apart may be missing. Equal entries are not always repeated. Inconclusive results are not listed. Some structures have more than one record in an assay (separate samples or runs), and their calls can disagree. Activity calls are given as the source filed them. Unless noted, the call rests on the fitted dose curve; in most records, active means well fitted curve in the direction sought with a large enough effect in the repeat runs; inconclusive means weak or mixed curves; inactive means no such curve, though single readings can be large; an effect the other way counts as inactive or inconclusive.

Tests used:
[1] = qHTS assay to identify small molecule antagonists of the glucocorticoid receptor (GR) signaling pathway - cell viability counter screen (AID 720693); further: nearly all actives have a fitted effect of over 55% in size; further: potency means the concentration at half of the fitted maximal effect
[2] = qHTS assay for identifying genotoxic compounds that show differential cytotoxicity against isogenic chicken DT40 cell lines with known DNA damage response pathways - wild type cell line (AID 743012); further: nearly all actives have a fitted effect of over 60% in size; further: potency means the concentration at half of the fitted maximal effect
Outline: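 Viability by ATP luminescence (CellTiter-Glo, 30 min RT) after 40 h compound treatment at 37 C/5% CO2, using 300 parental DNA repair-proficient DT40 cells per well.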

[3] = qHTS assay for identifying genotoxic compounds that show differential cytotoxicity against isogenic chicken DT40 cell lines with known DNA damage response pathways - Rev3 mutant cell line (AID 743014); further: nearly all actives have a fitted effect of over 55% in size; further: potency means the concentration at half of the fitted maximal effect
[4] = qHTS assay for identifying genotoxic compounds that show differential cytotoxicity against isogenic chicken DT40 cell lines with known DNA damage response pathways - Rad54/Ku70 mutant cell line (AID 743015); further: nearly all actives have a fitted effect of over 60% in size; further: potency means the concentration at half of the fitted maximal effect
[5] = qHTS assay to identify small molecule antagonists of the androgen receptor (AR) signaling pathway - cell viability counter screen (AID 743033; further: nearly all actives have a fitted effect of over 45% in size; further: potency means the concentration at half of the fitted maximal effect)
[6] = qHTS assay to identify small molecule antagonists of the androgen receptor (AR) signaling pathway using the MDA cell line - cell viability counter screen (AID 743041; further: nearly all actives have a fitted effect of over 45% in size; further: potency means the concentration at half of the fitted maximal effect)
Outline: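 In this qHTS counter assay, fluorescence intensity after CellTiter-Fluor addition indicated viability of MDA-kb2 AR-luc cells given compounds and R1881 for 16 h at 37C.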

[7] = qHTS assay to identify small molecule antagonists of the thyroid receptor (TR) signaling pathway - cell viability counter screen (AID 743064); further: nearly all actives have a fitted effect of over 50% in size; further: potency means the concentration at half of the fitted maximal effect
Outline: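 Counter screen for cytotoxicity: compound plus T3 (1 nM final) on GH3.TRE-Luc cells, 23.5 h at 37 °C, then fluorescence viability readout with CellTiter-Fluor.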

[8] = test system: thyroid hormone receptor (rat, GH3 cells); assay: qHTS assay to identify small molecule agonists of the thyroid receptor (TR) signaling pathway (AID 743066; calls by dose curve)
[9] = qHTS assay to identify small molecule antagonists of the estrogen receptor alpha (ER-alpha) signaling pathway - cell viability counter screen (AID 743074; calls by dose curve;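 further: HEK293 cells carrying ER-alpha-UAS-bla reporter stimulated with 17beta-estradiol; nearly all actives have a fitted effect of over 45% in size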; further: potency means the concentration at half of the fitted maximal effect)
[10] = qHTS assay to identify small molecule antagonists of the estrogen receptor alpha (ER-alpha) signaling pathway using the BG1 cell line - cell viability counter screen (AID 743081);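 further: compound given together with 17beta-estradiol as the ER stimulus; nearly all actives have a fitted effect of over 45% in size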; further: potency means the concentration at half of the fitted maximal effect
Aromatase (Homo sapiens) = Aromatase (Homo sapiens) (UniProt P11511); assay: qHTS assay to identify aromatase inhibitors (AID 743083); further: nearly all actives have a fitted effect of over 55% in size; further: potency means the concentration at half of the fitted maximal effect
[11] = target: Estrogen receptor (Homo sapiens) (UniProt P03372); assay: qHTS assay to identify small molecule antagonists of the estrogen receptor alpha (ER-alpha) signaling pathway (AID 743069; active means well fitted curve in the direction sought with a large enough effect in the signal ratio in the repeat runs, not every such curve was filed as active; the % refers to the signal ratio)
Outline: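 A 17beta-estradiol challenge was applied right after compound transfer to ER-alpha-UAS-bla HEK293 cells previously kept in charcoal-stripped serum. Plates stood 18 hr at 37C and 5% CO2; fluorescence was read following 2 hr FRET substrate loading at room temperature.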

[12] = target: Estrogen receptor (Homo sapiens) (UniProt P03372); assay: qHTS assay to identify small molecule agonists of the estrogen receptor alpha (ER-alpha) signaling pathway (AID 743075; calls by dose curve;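 further: HEK293 GripTite cells with ER-alpha and UAS-driven beta-lactamase reporter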)
[13] = target: Estrogen receptor (Homo sapiens) (UniProt P03372); assay: qHTS assay to identify small molecule agonists of the estrogen receptor alpha (ER-alpha) signaling pathway using the BG1 cell line (AID 743079); further: nearly all actives have a fitted effect of over 20% in size; further: potency means the concentration at half of the fitted maximal effect
[14] = qHTS assay to identify small molecule antagonists of the estrogen receptor alpha (ER-alpha) signaling pathway using the BG1 cell line (AID 743080; calls by dose curve;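 further: BG1 cells stimulated with 17beta-estradiol alongside compound; series mostly up to about 70 µM; nearly all actives have a fitted effect of over 25% in size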)
Outline: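 BG1Luc4E2, endogenous ER-alpha, 4xERE-luc; 5 d charcoal-stripped FBS, phenol red free; 24 h plating; cpd + 17beta-estradiol 21.5 h, 37 C/5% CO2; CellTiter-Fluor viability 30 min, then ONE-Glo luciferase 30 min RT.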

[15] = qHTS assay to identify small molecule antagonists of the thyroid receptor (TR) signaling pathway (AID 743065); further: nearly all actives have a fitted effect of over 55% in size; further: potency means the concentration at half of the fitted maximal effect
Outline: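 GH3.TRE-Luc rat pituitary cells carrying two TR response elements driving luciferase were plated for 4 h, given compound plus 1 nM T3 (final), and incubated 23.5 h at 37 C. ONE-Glo luminescence measured reporter inhibition; CellTiter-Fluor fluorescence tracked cytotoxicity.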

Measured: Potency

Sequence of Estrogen receptor (Homo sapiens) (P03372 whole entry, looked up): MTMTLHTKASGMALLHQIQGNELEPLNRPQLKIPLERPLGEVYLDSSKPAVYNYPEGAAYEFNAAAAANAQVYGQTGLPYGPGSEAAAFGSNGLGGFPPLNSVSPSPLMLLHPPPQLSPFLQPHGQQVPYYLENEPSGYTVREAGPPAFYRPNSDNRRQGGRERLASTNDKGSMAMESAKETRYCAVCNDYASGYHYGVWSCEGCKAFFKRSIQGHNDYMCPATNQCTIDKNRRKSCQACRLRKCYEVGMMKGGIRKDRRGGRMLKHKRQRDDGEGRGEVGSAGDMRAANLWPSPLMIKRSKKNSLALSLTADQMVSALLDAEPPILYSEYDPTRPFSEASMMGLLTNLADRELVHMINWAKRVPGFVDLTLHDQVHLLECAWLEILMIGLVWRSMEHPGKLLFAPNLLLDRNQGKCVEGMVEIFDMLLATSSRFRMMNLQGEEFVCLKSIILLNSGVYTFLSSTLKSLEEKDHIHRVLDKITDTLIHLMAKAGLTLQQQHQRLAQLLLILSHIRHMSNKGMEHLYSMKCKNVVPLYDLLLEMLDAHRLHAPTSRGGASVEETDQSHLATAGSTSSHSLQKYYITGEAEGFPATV
Sequence of Aromatase (Homo sapiens) (P11511 whole entry, looked up): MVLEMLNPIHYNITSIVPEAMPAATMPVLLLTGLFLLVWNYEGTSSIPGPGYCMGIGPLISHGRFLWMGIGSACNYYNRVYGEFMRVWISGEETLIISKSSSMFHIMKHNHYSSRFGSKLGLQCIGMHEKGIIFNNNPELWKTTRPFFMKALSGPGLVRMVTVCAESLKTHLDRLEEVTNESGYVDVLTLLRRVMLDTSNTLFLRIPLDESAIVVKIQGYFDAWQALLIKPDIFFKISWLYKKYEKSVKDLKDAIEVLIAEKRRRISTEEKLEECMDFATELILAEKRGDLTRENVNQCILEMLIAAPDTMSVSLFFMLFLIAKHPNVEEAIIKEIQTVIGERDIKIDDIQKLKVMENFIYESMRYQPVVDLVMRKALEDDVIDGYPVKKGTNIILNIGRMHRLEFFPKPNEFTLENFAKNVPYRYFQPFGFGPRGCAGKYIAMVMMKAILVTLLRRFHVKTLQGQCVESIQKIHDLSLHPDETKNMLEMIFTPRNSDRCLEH

Cc1nc(-c2ccc(Cl)cc2)oc1COC(C)(C)C(=O)O
inactive: [1] | [2] | [3] | [4] | [5] | [6] | [7] | [8] | [9] | [10]

CC1(C)CCC[C@]2(C)[C@H]3CCO[C@]3(C)CC[C@@H]12
inactive: [1] | [2] | [3] | [4] | [5] | [6] | [7] | [9] | [10] | Aromatase (Homo sapiens)

CN(C)C(=O)COC(=O)Cc1ccc(OC(=O)c2ccc(N=C(N)N)cc2)cc1
inactive: [1] | [2] | [3] | [4] | [5] | [6] | [7] | [8] | [9] | [10]

CC(=O)Oc1cc2c(s1)CCN(C(C(=O)C1CC1)c1ccccc1F)C2 (stereo not given)
inactive: [1] | [2] | [3] | [4] | [5] | [6] | [7] | [8] | [11] | [12] | [13] | [14] | [10] | Aromatase (Homo sapiens)

CCCCOC(=O)CC
inactive: [1] | [2] | [3] | [4] | [5] | [6] | [7] | [15] | [8] | [9] | [10] | Aromatase (Homo sapiens)

CC(C)CCOC(=O)/C=C/c1ccccc1
active: [13] 24.4 µM
inactive: [1] | [2] | [3] | [4] | [5] | [6] | [7] | [8] | [11] | [12] | [10] | Aromatase (Homo sapiens)

O=C1C(c2[nH]c3ccc(S(=O)(=O)O)cc3c2O)=Nc2ccc(S(=O)(=O)O)cc21
inactive and 30.6 µM (active): [4]
inactive: [1] | [2] | [3] | [5] | [6] | [7] | [8] | [9] | [10] | Aromatase (Homo sapiens)

O=C(O)c1cc(-c2ccc(F)cc2F)ccc1O
inactive: [1] | [2] | [3] | [4] | [5] | [6] | [7] | [8] | [9] | [12] | [13] | [14] | [10] | Aromatase (Homo sapiens)

CCc1cccc(CC)c1NC(=O)CN(CC(=O)O)CC(=O)O
inactive: [1] | [2] | [3] | [4] | [5] | [6] | [15] | [8] | [11] | [12] | [13] | [14] | [10] | Aromatase (Homo sapiens)

COc1ccc(NC(=O)CC(C)=O)cc1
inactive: [1] | [2] | [3] | [4] | [5] | [6] | [7] | [15] | [8] | [9] | [10] | Aromatase (Homo sapiens)

CCCC(=O)OC(C)(C)Cc1ccccc1
inactive: [1] | [2] | [3] | [4] | [5] | [6] | [7] | [15] | [8] | [9] | [10] | Aromatase (Homo sapiens)

O=C(O)[C@H](O)[C@@H](O)[C@H](O[C@@H]1O[C@H](CO)[C@H](O)[C@H](O)[C@H]1O)[C@H](O)CO
inactive: [1] | [2] | [3] | [4] | [5] | [6] | [7] | [15] | [8] | [9] | [12] | [13] | [14] | Aromatase (Homo sapiens)

O=C(O)c1cc(N=Nc2ccc([N+](=O)[O-])cc2)ccc1O
active: [1] 21.5 µM | [6] 47.7 µM | [15] 47.7 µM | [13] 60 µM | [10] 53.5 µM
inactive: [2] | [3] | [4] | [5] | [8] | [9] | [12] | Aromatase (Homo sapiens)

C[C@@H](O)[C@H](N)C(=O)O
inactive: [1] | [2] | [3] | [4] | [5] | [6] | [7] | [15] | [8] | [9] | [10] | Aromatase (Homo sapiens)

O=c1[nH]c(=O)n([C@H]2C[C@H](O)[C@@H](CO)O2)cc1F
inactive: [1] | [5] | [6] | [8] | [12] | [13] | [10] | Aromatase (Homo sapiens)
active: [2] 0.0053 µM | [3] 0.0038 µM | [4] 0.0019 µM | [15] 0.75 µM | [9] 379 nM

COc1cccc2c1C(=O)c1c(O)c3c(c(O)c1C2=O)C[C@@](O)(C(C)=O)C[C@@H]3O[C@H]1C[C@H](N)[C@H](O)[C@H](C)O1
inactive: [9]
active: [1] 7.56 µM and 2.2 µM | [2] 23.7 nM and 21.8 nM | [3] 37.6 nM and 12.3 nM | [4] 10.6 nM and 2.4 nM | [5] 22 µM | [6] 54.8 µM | [7] 1.06 µM and 218 nM | [15] 596 nM and 154 nM | [10] 21.1 µM and 27.5 µM | Aromatase (Homo sapiens) 3.76 µM and 615 nM

Clc1ccnc(Cl)n1
inactive: [1] | [2] | [3] | [4] | [5] | [6] | [7] | [8] | [11] | [9] | [12] | [13] | [14] | [10] | Aromatase (Homo sapiens)

CNC(=O)c1ccccc1Sc1ccc2c(/C=C/c3ccccn3)n[nH]c2c1
active: [2] 2.11 µM | [3] 2.37 µM | [4] 2.66 µM
inactive: [1] | [5] | [6] | [7] | [8] | Aromatase (Homo sapiens)

O=c1[nH]c2ccccc2n1CCCN1CCN(C(c2ccccc2)c2ccccc2)CC1
inactive: [1] | [5] | [6] | [8] | [9] | Aromatase (Homo sapiens)
active: [2] 5.96 µM | [3] 6.68 µM | [4] 8.41 µM | [7] 23.7 µM | [15] 23.7 µM
